# PubChem BioAssay AID1578 (Sanford-Burnham Center for Chemical Genomics, 2009)
# Screen size: about 290,000 compounds; about 3,000 (1%) were called active. The sample holds actives, similar compounds and a random draw of the others, so the mix is not that of the screen. Values without a mark were called inactive. Rule as the data show it: active = inhibition mostly above about 36% (no sharp cut-off); inactive = mostly below about 34%.
# Experiment: NOD1 signaling inhibitors, primary screen, cell-based, luminescence, uHTS (AID 1578);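 also: HEK-293T reporter cells stimulated with the NOD1 agonist gamma-tri-DAP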
# Conditions: NOD1-driven NF-kB luciferase reporter cells, at 4 µM, active compounds read high
row,Structure (SMILES),inhibition
1,Cc1ccsc1C(=O)C1CCCN(Cc2ccc(O)cc2)C1 (configuration not stated),-32.6%
2,CC(C)[C@]12O[C@H]1[C@@H]1O[C@]13[C@]1(O[C@H]1C[C@H]1C4=C(CC[C@@]13C)C(=O)OC4)[C@@H]2O,107% (active)
3,O=C(Nc1ccc(Cl)cc1C(=O)c1ccccc1)c1ccc(Br)o1,37.5%
4,COc1cc2c(cc1OC)-c1c(OC)c(OC)c(OC)c3ccnc(c13)C2=O,25.5%
5,Cc1cc(C=C2C(=O)NC(=S)NC2=O)c(C)n1-c1ccc2c(c1)OCO2,104% (active)
6,Cc1cc(/C=C2\C(=O)NC(=O)N(C)C2=O)c(C)n1-c1ccc2c(c1)OCO2,-6.1%
7,CCCCCn1c(=O)c(C(=O)Nc2ccncc2)c(O)c2ccccc21,69.7% (active)
8,O=c1cccc2n1CC1CC2CN(Cc2c(Cl)cccc2Cl)C1 (configuration not stated),14%
9,CCc1ccccc1NC(=O)N1C[C@H]2C[C@@H](C1)c1cccc(=O)n1C2,54.5% (active)
10,COc1ccccc1OCCCn1cc(C(=O)c2ccco2)c2ccccc21,3.3%
11,CCCCCn1c(=O)c(C(=O)Nc2ccccc2)c(O)c2ccccc21,-20.5%
12,CCOC(=O)c1c(C)n(Cc2ccc3c(c2)OCO3)c2ccc(O)cc12,-7.9%
13,C[C@H]1CCC[C@H](O)CCCCCc2cc(O)cc(O)c2C(=O)O1,71.9% (active)
14,CCCCCCn1c(=O)c(C(=O)Nc2ccncc2)c(O)c2ccccc21,63.9% (active)
15,CCC(=NCCCn1ccnc1)c1c(O)n(-c2ccc(OC)cc2)c(=O)[nH]c1=O,-8.6%
16,CC(=O)N1N=C2C3CCN(CC3)C2C1c1ccc(C)cc1 (configuration not stated),-23.8%
17,Cc1c(P(=S)(c2ccccc2)c2ccccc2)[n+]2ccccc2n1C,-18.7%
18,Cc1cc(C)n2nc(C)[n+](C)c2n1,-17.4%
19,CC(C)(C)NC(=S)/N=C(\N)N[N+](=O)[O-],-21.7%
20,CCCCCn1c(=O)c(C(=O)Nc2ccccn2)c(O)c2ccccc21,-4.7%
21,COc1ccc(CC(=O)N2C[C@H]3C[C@@H](C2)c2cccc(=O)n2C3)cc1,24.2%
22,Cc1ccc(C)c(NP(=O)(Oc2ccccc2)Oc2ccccc2)c1,48.1% (active)

row,Structure (SMILES),inhibition
1,CCCCn1c(=O)c(C(=O)Nc2ccccc2)c(O)c2ccccc21,14.3%
2,S=C(NCCc1ccccc1)NCCc1cnc[nH]1,0.7%
3,O=c1c2ccccc2nc(-c2ccccc2)n1-c1ccccc1O,-8.3%
4,CCCCCn1c(=O)c(C(=O)Nc2nc(CC(=O)OCC)cs2)c(O)c2ccccc21,-28.8%
5,Cc1c(N=Nc2c(O)n(-c3ccc(Br)cc3)c(=O)[nH]c2=O)c(=O)n(-c2ccccc2)n1C,-1.1%
6,CCc1ccc(CN2CCCC(C(=O)c3sccc3C)C2)o1 (configuration not stated),-19%
7,O=C1NC(=O)C(=Cc2ccc(Sc3ccccc3)o2)C(=O)N1,1.7%
8,CC1CCC(C(C)C)C(OC(=O)COC(=O)c2ccccc2N)C1 (configuration not stated),79.2% (active)
9,Cc1cccc(NP(=O)(Oc2ccccc2)Oc2ccccc2)c1C,-22.3%
10,CCn1c(O)c(/C=N/NC(=O)c2ccncc2)c(=O)[nH]c1=S,2.7%
11,Cc1ccc(CN(Cc2ccccc2)C(=S)NCC(=O)N2CCC3(CC2)OCCO3)o1,-33.5%
12,OC(CN1CCC(c2c[nH]c3ccccc23)CC1)C(F)(F)F (configuration not stated),1.1%
13,CC(C)Sc1nnc([C@@H](N)Cc2c[nH]c3ccccc23)o1,-2.5%
14,CCCCOC(=O)C1=C(N)OC2=C(C(=O)CCC2)[C@]12C(=O)N(C)c1ccccc12,2.2%
15,Cc1ccc(-n2c(O)c(/C=N/N3CCCCCC3)c(=O)[nH]c2=O)cc1C,1.1%
16,Cc1ccc(N2CCN(CCc3ccccc3)CC2)cc1,10.7%
17,Cn1c(O)c(C=Nc2ccccc2-c2ccccc2)c(=O)n(C)c1=O,-12.2%
18,Cc1cccnc1-n1c(-c2ccco2)nc2ccccc2c1=O,-8.5%
19,COc1cccc(Oc2coc3cc(OC(=O)N(C)C)ccc3c2=O)c1,6.2%
20,O=[N+]([O-])c1ccc(-[n+]2c(-c3ccccc3)cc(-c3ccccc3)cc2-c2ccccc2)cc1,-8.8%
21,O=C(c1ccco1)c1cn(Cc2ccccc2Cl)c2ccccc12,19.5%
22,O=C(CN1CCCC1)Nc1ccc(Cl)cc1C(=O)c1ccccc1,-5.6%

row,Structure (SMILES),inhibition
1,CC(C)c1oc(=O)cc2c1[C@@H](O)[C@H]1OC(=O)[C@@]3(C)C[C@@H](O)[C@@H](O)[C@@]2(C)C13 (some centres not stated),96.2% (active)
2,CC12CC[C@H]3[C@@H](CCC4(O)C[C@H](O)CCC34/C=N/NC(=O)c3ccc(O)cc3)C1(O)CCC2C1=CC(=O)OC1 (some centres not stated),-7.5%
3,O=c1[nH]c(=O)n(-c2ccccc2)c(O)c1N=Nc1ccc(Br)cc1,60.1% (active)
4,CCOC(=O)c1[nH]ncc1CN1CCCC(C(=O)c2cccc(Cl)c2)C1 (configuration not stated),-5.2%
5,Cc1csc(=N)n1Cc1ccccc1,-19.9%
6,CCCC(C)n1[nH]c(=O)c2c1NC(=O)CSC2c1ccccc1 (configuration not stated),-4.2%
7,CCCCCn1c(=O)c(C(=O)Nc2cccc(C)c2)c(O)c2ccccc21,-15.2%
8,Cc1cccnc1-n1c(-c2ccccc2)nc2ccccc2c1=O,-2.5%
9,Cc1ccc(CN2CCCC(C(=O)c3sccc3C)C2)o1 (configuration not stated),-19.5%
10,COc1ccc(Cl)cc1C(=O)C1CCCN(Cc2cnc(C)s2)C1 (configuration not stated),-27.2%
11,CC(C)=CCc1c(O)cc2c(c1O)C(=O)CC(c1ccc(O)cc1)O2 (configuration not stated),5.8%
12,CCCCCCn1c(=O)c(C(=O)Nc2nc(CC(=O)OCC)cs2)c(O)c2ccccc21,58.7% (active)
13,CCOc1ccccc1Oc1coc2cc(OC(=O)N(C)C)ccc2c1=O,0.4%
14,Cc1cccn2c(NCC3CCCO3)c(C(C)C)nc12 (configuration not stated),2.9%
15,CC1CCC(C(C)C)C(OC(=O)Cn2c(COc3ccccc3)[n+](C)c3ccccc32)C1 (configuration not stated),-12.8%
16,Cc1c(N)c(C)c([N+](=O)[O-])c(C)c1[N+](=O)[O-],69.5% (active)
17,Cc1ccc2c(c1)CCCN2N=O,-27.4%
18,O=C(CCCc1ccccc1)NCCc1cnc[nH]1,-15.9%
19,O=C(/C=C/c1ccccc1)NCCc1cnc[nH]1,32.6% (active)
20,CN(C)c1ccc(C(=O)N/N=C/C23CC[C@@H](O)CC2(O)CC[C@@H]2[C@@H]3CCC3(C)C(C4=CC(=O)OC4)CCC23O)cc1 (some centres not stated),45% (active)
21,Cc1cc(C=C2C(=O)NC(=O)NC2=O)c(C)n1-c1ccc2c(c1)OCO2,55.3%
22,Cc1ccccc1-n1c(O)c(C=NCCN2CCOCC2)c(=O)[nH]c1=O,-5.7%

row,Structure (SMILES),inhibition
1,CC(C)c1oc(=O)cc2c1[C@@H](O)[C@H]1OC(=O)[C@@]3(C)CC[C@@H](O)[C@@]2(C)C13 (some centres not stated),-5.4%
2,C/C(=N\N1CCCCCC1)c1c(O)n(C)c(=O)n(C)c1=O,-4.6%
3,COC(=O)c1c(C)n(Cc2ccc3c(c2)OCO3)c2ccc(O)cc12,48.3% (active)
4,CCOc1ccc(C2(C#N)CC[N+](C)(C)CC2)cc1,-0.5%
5,CCC(=NCCO)c1c(O)n(-c2ccccc2)c(=O)[nH]c1=O,11.4%
6,Cc1c(-c2cccc(Cl)c2)nc2ccccc2c1C(=O)N1CCC2(CC1)OCCO2,-11.2%
7,CC1CCC(C(C)C)C(OP(N)(=O)c2ccccc2)C1 (configuration not stated),12.7%
8,CN1CCC(c2c[nH]c3ccccc23)C1 (configuration not stated),34.9% (active)
9,CC(C)C(=O)Nc1nnc(CCN(CCc2nnc(NC(=O)C(C)C)s2)[N+](=O)[O-])s1,0.8%
10,Cc1cccc(C)c1NC(=O)c1cccn(Cc2ccc3c(c2)OC(F)(F)O3)c1=O,21.8%
11,O=[N+]([O-])c1ccc(NC2CCN(Cc3ccccc3)CC2)c2ccncc12,-6.9%
12,Cc1[nH]c2ccccc2c1C(=O)C(=O)N1CCC2(CC1)OCCO2,-23.7%
13,O=C1CN(C(=O)CN2CCCCC2)C(c2ccccc2)c2cc(Br)ccc2N1 (configuration not stated),-24.1%
14,C[C@H]1O[C@@H](O[C@H]2[C@@H](O)C[C@H](O[C@H]3[C@@H](O)C[C@H](O[C@H]4CC[C@@]5(C)[C@H](CC[C@@H]6[C@@H]5CC[C@]5(C)[C@@H](C7=CC(=O)OC7)CC[C@]65O)C4)O[C@@H]3C)O[C@@H]2C)C[C@H](O)[C@@H]1O,105% (active)
15,CC/C(=N\NC(=O)c1ccccc1)c1c(O)n(Cc2ccccc2)c(=O)[nH]c1=O,12.5%
16,COCCOC(=O)C1=C(N)Oc2c(c(=O)oc3ccccc23)C1c1ccncc1 (configuration not stated),-14.2%
17,O=[N+]([O-])c1ccc(Nc2ccccc2)cc1,26.1%
18,Cc1ccsc1C(=O)C1CCCN(Cc2cc3ccccc3o2)C1 (configuration not stated),75.6% (active)
19,COc1cc2c(cc1OC)[C@@H]1C(=O)c3ccc4c(c3O[C@@H]1CO2)C[C@H](C(C)C)O4,58.9% (active)
20,CCOC(=O)CCN=Cc1c(O)n(-c2ccc(Br)cc2)c(=O)[nH]c1=O,-27.1%
21,O=C(Nc1ccncc1)c1cccn(Cc2ccccc2)c1=O,33.5% (active)
